This is an account of results in PMC9574860, “Chemical Toolkit for PARK7: Potent, Selective, and High-Throughput” (Journal of Medicinal Chemistry, 2022).

About 400 (5.1%) of roughly 7,900 compounds showed an effect of 50% or more. This excerpt belongs to a sample that is enriched for strong results.

Sequence of Parkinson's disease protein 7 (PARK7/DJ1) (Q99497 whole entry, looked up, the tested form may be a part): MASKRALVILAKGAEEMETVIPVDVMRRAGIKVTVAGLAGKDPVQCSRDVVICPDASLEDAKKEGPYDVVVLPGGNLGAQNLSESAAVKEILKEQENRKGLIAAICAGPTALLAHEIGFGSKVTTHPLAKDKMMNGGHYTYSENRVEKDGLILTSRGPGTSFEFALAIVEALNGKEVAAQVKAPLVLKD

This experiment concerns the target Parkinson's disease protein 7 (PARK7/DJ1) (human, UniProt Q99497). The experiment is described as follows: primary screen, percent inhibition; read as competition with a fluorescent probe by fluorescence polarization; higher = more effect of the substance. Conditions: 100 µM. The protocol:
The screen was conducted using the conditions as described above in 1536-well plates (Corning 3724) with a reaction volume of 8 μL per well. The compound library containing 7887 covalent fragments was purchased at Enamine Ltd. and received as 100 mM DMSO stocks in 384 well LDV Echo plates (Labcyte LP-0200). Stock solutions of 0.26 μM PARK7 and 80 nM JYQ-107 were prepared. Using a Labcyte Echo550 acoustic dispenser, 8 nL of the DMSO stock solution of the library compounds was transferred from the source plates into the empty 1536-well screening plates to obtain a 100 μM final compound concentration. Next, PARK7 (6 μL, final concentration 0.2 μM) was dispensed using a Biotek MultiflowFX liquid dispenser and incubated for 2 h, followed by dispensing the probe JYQ-107 (2 μL, final concentration 20 nM). After 2 h incubation, the FP signal was recorded on a BMG Labtech PHERAstar plate reader (λex/em 480/520 nm). The relative loss of FP signal compared with reference controls was used to calculate the remaining enzyme activity.
Turning to `C=CC(=O)Nc1c(C)nn(C(C)C)c1C`, the Inhibition % is 0.88%. Take `CC1(C)OB(c2cccc3c2CCO3)OC1(C)C`: the Inhibition % was 9.99%.

As to `O=C(CCl)c1ccc2c(c1)COC2`, the Inhibition % is recorded as 72.7%. Next, `C=CC(=O)N1CCCC(c2nnc3n2CCC3)C1` (centres unmarked): 5.59%; `O=C(CCl)Nc1ccccc1-c1ccccc1`: 8.41%; `O=C(Nc1ccc2c(c1)COC2)c1cccnc1S`: 2.52%. For the molecule `O=C(CCl)Nc1ccc(OC(F)F)cc1`, the Inhibition % was determined as 82.8%. As for `O=C1CCN1c1ccccc1`, the figure is 5.28%; as for `C=CC(=O)Nc1ccc2c(c1)COC2`, 11.5%; as for `O=C1NC(C2CC2)C1C1CC1` (centres unmarked), 6.35%. As for `Cc1cc(C(=O)Cn2cnc(C#N)n2)c(C)n1C(C)C`, the figure is 11.7%; as for `N#Cc1nc(N2CC(CF)C2)ccc1Cl`, 3.54%.

For the molecule `C=CC(=O)NC1(C)CCC(C)CC1` (centres unmarked), the Inhibition % worked out at 29.1%. As for `COc1ccc(S(=O)(=O)F)cc1O`, the figure is 54%. Turning to `CN(CC1CC1)C(=O)CCl`, the Inhibition % is reported as 50.3%. Next, `C=CC(=O)N1CCN(C)c2cc(F)ccc21`: 14.6%; `Cc1ccc(C(C)NC(=O)Cn2cnc(C#N)n2)cc1C` (centres unmarked): 3.5%. For the molecule `Cc1ncsc1C=C(C#N)C(=O)NCCc1ccccc1`, the Inhibition % was 6.72%. Next, `CN(Cc1ccc2c(c1)OCCO2)C(=O)CCl`: 91.9%. On to `Cc1ccc(C=C(C#N)C(N)=O)c(C)c1`, for which the Inhibition % is recorded as 4.01%.

As to `O=S(=O)(F)c1ccc(Cl)c(S(=O)(=O)F)c1`, the Inhibition % worked out at -3.28%. As for `Cc1cnc(=S)[nH]c1`, the figure is 8.44%. As for `CN(C)C=C(C#N)c1ccccn1`, the figure is 19.1%. In the case of `CN(Cc1cccc(C(F)(F)F)c1)C(=O)CCl`, the Inhibition % turned out to be 37.1%. `N#CC(=Cc1ccc(O)c(O)c1)c1ccccn1`: the Inhibition % came to 3.18%. With `O=S(=O)(F)CCSc1nnc2ccccn12`, the Inhibition % is given as 53.9%. Next, `COc1ccc(Cl)cc1NC(=O)CCl`: 14.9%; `N#CC1(CC2CO2)CCC1` (centres unmarked): 3.78%.

On to `Cc1ccc(NC(=O)CN2CCSC2=O)cc1F`, for which the Inhibition % stood at 3.32%. In the case of `CC1CC(Sc2ncnc3ccccc23)C(=O)O1` (centres unmarked), the Inhibition % is given as 4.79%.

With `O=C(N1CCC1c1ccccc1)n1ccnc1` (centres unmarked), the Inhibition % is given as 11.7%. Next, `Sc1nncc(-c2cccs2)n1`: 94.3%; `Cn1cc(C(C)(C)C(=O)Nc2cccc(S(=O)(=O)F)c2)cn1`: 88.2%; `Cc1noc(C)c1CCn1ccnc1C#N`: 0.0226%. As for `O=C(CCCl)N1CCc2ccccc21`, the figure is 3.9%; as for `C=CC(=O)NCc1cccnc1N1CCOCC1`, 4.99%.

Regarding `CC1(C)C2CC=C(COCC3CO3)C1C2` (centres unmarked), the Inhibition % is on record as 3.87%. With `C=CC(=O)Nc1ccc2ccc(=O)n(C)c2c1`, the Inhibition % came out at 7.33%. As for `N#Cc1ccc(S(=O)(=O)F)cc1`, the figure is 60.6%; as for `C=CC(=O)NC1CC(C(C)(C)C)C1` (centres unmarked), 14%; as for `CCc1ccc(CNC(=O)CCl)s1`, 4.03%.

Take `CN(Cc1ccc(Br)cc1)C(=O)CCl`: the Inhibition % is reported as 52.8%. `N#CSCc1nc2ccccc2[nH]1`: the Inhibition % was determined as 24.5%. As for `N#Cc1nc(-c2ccco2)oc1N1CCNCC1`, the figure is 9.97%; as for `Cc1cc(C(=O)CCl)c(F)cc1F`, 5.96%; as for `COc1ccc(NC(=O)CCl)c([N+](=O)[O-])c1`, 10.4%.

As to `O=S(=O)(F)c1cc(Br)ccc1Cl`, the Inhibition % is given as 88.4%. Next, `COc1ccc(CS(=O)(=O)F)cc1`: 88.4%; `CC(C)CN(C1CC1)S(=O)(=O)C=Cc1ccccc1`: 13.3%; `O=S1(=O)C=CC(O)C1` (centres unmarked): 4.75%. As for `O=C(C1CCOCC1)N1CCC(S(=O)(=O)F)C1` (centres unmarked), the figure is 19.5%.

As for `C=CC(=O)N1CCOc2c(F)ccc(F)c21`, the Inhibition % worked out at 9%. For the molecule `O=C(CCc1ccc(S(=O)(=O)F)cc1)N1CCCCC1`, the Inhibition % is 12.4%. Next, `O=[N+]([O-])c1ccccc1S(=O)(=O)F`: 99.1%.

With `N#CN(Cc1ccno1)c1ccc(F)cc1`, the Inhibition % is 15.5%. `O=C1OC[C@@H]2CN(Cc3ccccc3)C[C@H]12` (racemic): the Inhibition % was 6.21%. In the case of `C=CC(=O)NCC1(C)CCOCC1`, the Inhibition % is 4.38%. `O=C(CS)Nc1ccccc1F`: the Inhibition % is recorded as 81.5%. Next, `O=C(CCl)N1CCNC1=O`: 78%; `O=C(CCl)NCc1ccc(Cl)s1`: 15.9%. For the molecule `C=CC(=O)N[C@H]1C[C@H](c2ccccc2F)C1`, the Inhibition % was found to be 10.2%. On to `OB(O)c1cccc2c1OCCC2`, for which the Inhibition % is listed as 4.89%.

Take `O=C(NCCS(=O)(=O)F)c1ccccc1`: the Inhibition % turned out to be 13.4%. As for `Cc1cc(C)n(S(=O)(=O)N2CCCCC2)n1`, the figure is 7.02%; as for `Cc1cccc(OCCNC(=O)n2ccnc2)c1`, 92.6%; as for `CN(C(=O)CCl)C(c1ccccc1)c1ccccc1`, 6.29%. As to `O=C(CCl)N1CCNCC1.O=C(O)C(F)(F)F`, the Inhibition % is 7.16%.

As to `O=c1[nH]c(-c2cccs2)no1`, the Inhibition % was 3.67%. As for `O=C(CCl)Nc1ccc(OC(F)F)c(Cl)c1`, the figure is 45.8%. `O=C(CCl)Nc1cc(Cl)ccc1C(=O)O`: the Inhibition % turned out to be 47.9%. Next, `CC(=O)NCCc1ccc(C(=O)CCl)cc1`: 70.8%.

Turning to `c1csc(COCC2CO2)c1` (centres unmarked), the Inhibition % stood at 0.211%. As for `COc1ccc(S(N)(=O)=O)cc1NC(=O)CCl`, the figure is 2.41%; as for `FC(F)(F)c1ccccc1OCC1CO1` (centres unmarked), 11.7%. As to `N#Cc1ccnc2ccnn12`, the Inhibition % was found to be 4.63%. On to `O=C(NCCC(=O)N1CCCCC1)c1cc(S(=O)(=O)F)c[nH]1`, for which the Inhibition % turned out to be 5.43%. For `O=C(c1cccs1)N1CCC(CS(=O)(=O)F)CC1`, the Inhibition % came out at 35.6%. Take `O=C(Nc1ccccc1)C1CCN(C(=O)CCl)CC1`: the Inhibition % was 12.6%.

Turning to `CC1(C)OB(c2cccc(N)c2)OC1(C)C`, the Inhibition % is 12.8%.

On to `O=C(c1cccs1)N1CCCC(S(=O)(=O)F)C1` (centres unmarked), for which the Inhibition % is given as 73.5%. Next, `CCN(C(=O)Cn1c(S)nc2ccccc2c1=O)C1CC1`: 0.694%; `Cc1nn(C)c(Cl)c1C=CC(=O)N1CCC(C(=O)O)C1.Cl` (centres unmarked): 7.34%; `COC(=O)C1CC(S(=O)(=O)F)CN1C(=O)c1cccs1` (centres unmarked): 11%.

For `O=C(CCl)N1CCc2ccccc21`, the Inhibition % is -0.66%.

For the molecule `CN(Cc1ccc(F)cc1)C(=O)CCl`, the Inhibition % was found to be 39.9%.

For the molecule `C=CC(=O)NC1CC(=O)N(CC)C1` (centres unmarked), the Inhibition % was 8.72%. As for `CC1(c2ccc(S(=O)(=O)F)cc2)OCCO1`, the figure is 6.74%. Next, `N#Cc1cc(N2CCCC2)c2ccccc2n1`: 3.59%; `N#CC(=Cc1ccc(-c2nc3ccccc3s2)o1)C(=O)O`: 3.06%. In the case of `Oc1ccnc(S)n1`, the Inhibition % amounted to 2.99%. As for `C=CC(=O)N1CCC(OCC2CC2)CC1`, the Inhibition % came out at -0.254%. Next, `O=C(CN1CCSC1=O)N1CCN(c2ccccc2)CC1`: 5.93%; `C=CC(=O)N1CCN(S(=O)(=O)CC)CC1`: 11.7%; `Cl.Nc1cccc2cc(S(=O)(=O)F)ccc12`: 65.6%. As for `O=C(O)CNC(=O)C12CC3CC(CC(Cl)(C3)C1)C2`, the figure is 7.56%; as for `O=C(Nc1ccc(CNC(=O)n2ccnc2)cc1)C1CC1`, 92.1%. Next, `COc1ccc2nc(C#N)ccc2c1`: 3.18%.

Regarding `COc1ccc(NC(=O)CCl)cc1S(=O)(=O)N(C)C`, the Inhibition % is 9.41%. As for `CN1CCCN(C(=O)c2ccc(S(=O)(=O)F)cc2)c2ccccc21`, the figure is 17.9%; as for `CN(C(=O)CCl)c1nc2ccccc2s1`, 3.42%. As to `O=C(CCl)Nc1nc2c(F)c(F)c(F)cc2s1`, the Inhibition % is -4.93%. For `C=CC(=O)N(C1CC1)C1CCS(=O)(=O)C1` (centres unmarked), the Inhibition % is given as 10.3%. Turning to `O=C(CCl)Nc1ccc2c(c1)CCC2`, the Inhibition % amounted to 57.8%. For `Cc1cc(F)c(C(=O)CCl)cc1F`, the Inhibition % is given as 5.49%.

On to `CN(CC(=O)Nc1ccc(F)cc1)C(=O)CCl`, for which the Inhibition % is reported as 94.2%.

Regarding `CC(C)C1(c2ccccc2)CO1` (centres unmarked), the Inhibition % was 4.43%. For the molecule `Nc1cc(N)nc(S)n1`, the Inhibition % worked out at 6.46%.

Consider `C=CC(=O)N1CC2(CCOCC2)C1C(C)C` (centres unmarked), for which the Inhibition % amounted to 7.75%. As for `OB(O)C1=CCN(Cc2ccnn2-c2ccncc2)CC1`, the figure is 61.3%. As for `O=S1(=O)C=CC(c2ccccc2)C1` (centres unmarked), the figure is 12.1%; as for `O=C(C=CC1=CCCC1)N1CCCC(N2CCNC2=O)C1` (centres unmarked), 28%; as for `Nc1cncc(S(=O)(=O)F)c1`, 95.6%. As for `O=C(CCl)NCCc1ccc(F)cc1`, the figure is 26.6%. `C=CC(=O)Nc1ccc2c(cnn2C(F)F)c1`: the Inhibition % is on record as 6.45%. `CC1CC1C(=O)N1CCC(S(=O)(=O)F)C1` (centres unmarked): the Inhibition % is 36.5%. Next, `Cn1c(=O)c2c(ncn2CCS(=O)(=O)F)n(C)c1=O`: 7.95%; `CC1(C)OB(CC2CC3(CCOCC3)C2)OC1(C)C`: 3.09%; `Cc1ccoc1C=C(C#N)C(=O)NCCc1ccccc1`: 0.974%. Next, `O=C(O)C=CC(=O)Nc1ccc(F)c(Cl)c1`: 8.72%; `NC(=O)CCN(C(=O)CCl)c1ccc(F)cc1`: 37.5%; `Cc1cc(F)ccc1OS(=O)(=O)c1cnn(C)c1`: 9.05%. As to `C=CC(=O)N1CCCC(c2n[nH]c(=O)o2)C1` (centres unmarked), the Inhibition % worked out at 1.49%. As for `O=S(=O)(F)c1ccc(Cn2cnc(Br)n2)cc1`, the figure is 12.6%.

In the case of `O=[N+]([O-])c1ccc(C(F)(F)F)c(S(=O)(=O)F)c1`, the Inhibition % was found to be 102%.

In the case of `C=CC(=O)NC1CCCCNC1=O` (centres unmarked), the Inhibition % amounted to 3.54%.
